Experimental findings from ChEMBL document CHEMBL3988442, “University of Dundee, Small-Polar-MMV Screening Library” (2021) are described below.

The whole screen tested about 48,000 compounds, of which about 13,000 (27%) showed an effect of 50% or more. The list shows a part of the results.

For the experiment, the system named is Wolbachia pipientis. Put plainly: Anti-Wolbachia Cell-Based Screen. It counts as functional. The arrangement: scale not given: in the data most compounds retested in dose-response had high values. As to conditions: 5 µM.
For `Cc1[nH]ccc1C(=O)N1CCC2(CC1)c1nc[nH]c1CCN2S(C)(=O)=O`, the “Percent Effect” value is listed as -18.24%. Consider `O=C(C1CC=CC1)N1C[C@@H]2CN(Cc3ccsc3)CCO[C@@H]2C1.O=C(O)C(F)(F)F`, for which the “Percent Effect” value was determined as 1.635%.

On to `O=C(C1CC=CC1)N1CC[C@@H](O)[C@H]1Cc1cccnc1`, for which the “Percent Effect” value is listed as 109.3%. Consider `COCCOC(=O)N1CCn2nc(CN(C)Cc3nccs3)cc2C1`, for which the “Percent Effect” value was found to be 91.56%. On to `CN(CCc1cccs1)C(=O)Nc1ccc2c(c1)C(=O)N(C)CC2`, for which the “Percent Effect” value is -32.58%.

For the molecule `Cc1nnc2n1CCN(Cc1csc(-c3cnn(C)c3)n1)C2`, the “Percent Effect” value worked out at -23.78%. With `CCN(C(=O)CN1CCC(c2n[nH]c(C3CC3)n2)CC1)C1CC1` the figure was 20.34%; with `CC(C)OCC(=O)N1CCC(c2ncncc2-c2ccnc(N)c2)C1` (stereo not drawn), 123.4%. As to `CN(C)[C@@H]1CN(Cc2ccc(O)cc2)C[C@H]1c1cn(C)c2ccccc12.Cl`, the “Percent Effect” value stood at 86.16%.

As for `CCn1c(C2CCN(C(=O)c3cc(Cl)no3)CC2)nn(C)c1=O`, the “Percent Effect” value was determined as 81.76%. With `COCCNc1ccc(-c2noc([C@@H]3CCCN3)n2)cn1` the figure was 5.755%; with `CCC(CN1CCCC1)NC(=O)C1(c2cccc(F)c2)CC1.O=C(O)CC(O)(CC(=O)O)C(=O)O` (stereo not drawn), 113.9%. With `Cc1cccc(N2CCC3(CCCC(=O)N3)CC2)n1.O=C(O)C(F)(F)F`, the “Percent Effect” value was -22.27%. On to `COCCC1COC2(CCN(C(C)=O)CC2)C1` (stereo not drawn), for which the “Percent Effect” value is recorded as -6.336%. Consider `CNC(=O)N(Cc1c(F)cccc1F)C1CCCC1`, for which the “Percent Effect” value is -10.49%. With `CS(=O)(=O)NCCCN1CCCC1Cc1ccccc1` (stereo not drawn) the figure was -4.416%; with `CN1CCC2(CCN(Cc3nccs3)CC2)C1=O.O=C(O)C(F)(F)F`, 4.782%; with `Cc1cccc(N2CCCC3(C2)CN(S(=O)(=O)C2CC2)CCO3)c1.O=C(O)C(F)(F)F` (stereo not drawn), -4.65%. Consider `CCN(CC)Cc1cc(=O)n2c(n1)CN(C(=O)c1ccc[nH]1)CCC2`, for which the “Percent Effect” value was found to be 89.92%. For `CCN1CCC(c2nc3ccc(NC(C)C)cn3n2)CC1.O=C(O)C(F)(F)F`, the “Percent Effect” value is recorded as -4.484%. Consider `CC(C)Nc1cccc(CNC(=O)N2CCC[C@@H]2CO)c1`, for which the “Percent Effect” value is recorded as -12.14%.

`COc1ncccc1C(=O)N1CC(c2nc(-c3cccs3)no2)C1`: the “Percent Effect” value was 5.63%. As for `CCCS(=O)(=O)NC(=O)c1ccc(-n2nc(C)cc2C)cc1`, the “Percent Effect” value is recorded as -12.15%.

For the molecule `CC(=O)NCC(=O)N1CCN(Cc2ccncc2)c2ncccc2C1`, the “Percent Effect” value is -10.24%.

Take `Cc1nc[nH]c1C(=O)N1CCC2(CC1)CN(CCN(C)C)C(=O)O2`: the “Percent Effect” value is given as 0.5324%. With `C[C@@H]1CN(C2Cc3ccccc3C2)CC[C@@]1(O)C1CCOCC1` the figure was 82.39%; with `COc1ccc(CN2CCCn3cnc(COC(C)C)c3C2)cc1.O=C(O)C(F)(F)F`, 23.92%; with `CCn1nnc2c1C(COCCN(C)C)CN(c1nncs1)C2` (stereo not drawn), -7.006%. With `COc1ccc(CC2CN(C(=O)c3coc(C)n3)CCO2)cc1` (stereo not drawn), the “Percent Effect” value is reported as 123%. `c1ccc(-c2nc(CNC3CCc4ncnn4C3)co2)cc1` (stereo not drawn): the “Percent Effect” value was 3.463%. With `O=C(c1cccc(S(=O)(=O)NCCc2nccs2)c1)N1CCOCC1` the figure was -12.77%; with `CCn1ncc(CNC(=O)c2cn(CCC3CCCCN3)nn2)c1C` (stereo not drawn), 3.216%; with `CC(=O)NC1CCCN(C(=O)CNc2cc(Cl)cc(Cl)c2)C1` (stereo not drawn), -7.422%.

As to `CS(=O)(=O)NCC1CCCN(C(=O)Nc2cccc3ccccc23)C1` (stereo not drawn), the “Percent Effect” value came to 98.14%. With `CC(CC(=O)Nc1ncn(CC(=O)NCc2ccccc2)n1)C1CC1` (stereo not drawn) the figure was -9.655%.

With `COc1ncccc1CNC(=O)CN1CCCCCC1=O`, the “Percent Effect” value is recorded as -54.83%. For `Clc1ccc(N2CCC(C3CCN(Cc4cccnc4)CC3)C2)nc1` (stereo not drawn), the “Percent Effect” value was determined as 4.175%. `Cc1cccc(OCCNC(=O)CN2CCCC2Cn2cncn2)c1` (stereo not drawn): the “Percent Effect” value is on record as 115.7%. `O=C(NCc1n[nH]c2c1CCCCC2)c1cnn2c1CCCC2`: the “Percent Effect” value is recorded as -12.98%.

For `O=C(c1cc2ccccc2c(=O)[nH]1)N1CCN(CCO)CC1`, the “Percent Effect” value was found to be -3.156%. With `O=C1CCCN1CCc1nc(-c2ccsc2)no1` the figure was 3.312%; with `CSCCC(C)(O)CNC(=O)Nc1ccccc1C` (stereo not drawn), 6.778%.

For the molecule `Cc1ccc(CNC(C)c2ccc(N3CCN(C)CC3)c(F)c2)o1.Cl` (stereo not drawn), the “Percent Effect” value is reported as -9.969%. Take `COc1ccc(Oc2ncccc2NC(=O)N2CC[C@H](O)C2)cc1`: the “Percent Effect” value amounted to 8.282%. Take `Cn1cnnc1C1CCCN(C(=O)NCCOc2ccccc2)C1` (stereo not drawn): the “Percent Effect” value was 6.909%. In the case of `CC(C)n1ccnc1CN1CCCN(C(=O)c2cccnc2O)CC1`, the “Percent Effect” value is given as 3.954%. In the case of `Cc1ccc(C(=O)NCCNCC2CNc3ccnn3C2)cc1` (stereo not drawn), the “Percent Effect” value is on record as -8.644%. As to `CN(C)CCNC(=O)c1ccccc1NC(=O)c1cc(Cl)ccc1Cl`, the “Percent Effect” value was 115.7%.

For the molecule `CN(C)C(=O)CO[C@@H]1CN(Cc2ccccc2)[C@@H]2CCCO[C@@H]21`, the “Percent Effect” value came to -2.745%.

`CNS(=O)(=O)c1ccc(CNC(=O)NCC2CCOC2)cc1` (stereo not drawn): the “Percent Effect” value is 7.061%. With `COc1ccc(CCNc2cc(-c3nc(C)no3)ccn2)cc1OC` the figure was -4.716%; with `Cc1cnn(CC2CN(CC(=O)N(C)Cc3ccsc3)CCO2)c1` (stereo not drawn), 117%; with `CSc1nccc(N2CCC(NCCN3CCOCC3)CC2)n1`, -2.784%. Regarding `Cn1cccc1-c1cc(C(=O)N2CC(c3cccnc3)C2)[nH]n1`, the “Percent Effect” value worked out at -4.055%. In the case of `Cn1c(CN2CCCC(Cn3cc(CCO)nn3)C2)cc2ccccc21` (stereo not drawn), the “Percent Effect” value worked out at -3.517%. For the molecule `CC(=O)N1CCC(Cc2cccc(-c3ccnn3C)n2)CC1`, the “Percent Effect” value is listed as 116.5%. `O=C1C(Sc2nc(=O)ccn2C2CC2)CCN1c1ccccc1` (stereo not drawn): the “Percent Effect” value is listed as -7.516%. Take `CCC(=O)N1CCC(c2nc(C)c3c(n2)N(C)CCC3)CC1`: the “Percent Effect” value is listed as 112.7%. Consider `CN(C)C(=O)CN1CCO[C@H]2CN(Cc3ccoc3)C[C@H]21`, for which the “Percent Effect” value was 95.5%. With `O=C(Nc1ccc(OC(F)F)cc1)N1CCC(c2nnc[nH]2)CC1` the figure was -4.065%; with `CC(C)N1CC(C(=O)NCCc2csc(-c3ccncc3)n2)CC1=O` (stereo not drawn), 2.271%; with `Cc1nc2c(c(N3CCCOCC3)n1)CCN(c1nccs1)CC2`, 108.7%. With `Cc1ccc(O)c(C(=O)N2CCCC(NC(=O)C(C)C)C2)c1` (stereo not drawn), the “Percent Effect” value turned out to be 85.08%.

For `CC(SCC(=O)NC(N)=O)c1ccc(Cl)cc1` (stereo not drawn), the “Percent Effect” value was 8.768%. With `Cc1ccc(C(=O)Nc2cnn(CC(=O)NC3CCCC3)c2)c(=O)[nH]1` the figure was -2.747%; with `COc1cccc2c1OCC(C(=O)NCCCn1nc(C)c(Cl)c1C)C2` (stereo not drawn), -39.79%. With `COCCN(CC(F)F)c1cc(C(F)(F)F)nc2ncnn12` the figure was -7.811%. Regarding `CC(C)N1CCOC(CC(=O)N2CC(c3ccncc3)C2)C1` (stereo not drawn), the “Percent Effect” value is 103.1%. For the molecule `CN(C)C(=O)N1CCN(c2ccc(Cl)nn2)C(=O)C1`, the “Percent Effect” value is listed as 97.53%.

Consider `Cc1cc2n(n1)CC(CNC1CCN(Cc3ccccc3C)CC1)CN2` (stereo not drawn), for which the “Percent Effect” value is recorded as -1.399%. For the molecule `CCCn1nc(C)c(CNC(=O)c2snnc2C)c1C`, the “Percent Effect” value is -13.49%.

As for `COc1ccc(Cc2ncc3c(n2)CN(C(=O)CO)C3)cc1`, the “Percent Effect” value is given as -17.5%.

Turning to `c1ccc(CN2C[C@@H]3CC[C@H](C2)N(Cc2nnc(C4CC4)o2)C3)cc1`, the “Percent Effect” value was -6.562%. `CCC(O)C1CCN(C(=O)Nc2nc(-c3ccccc3)ns2)CC1` (stereo not drawn): the “Percent Effect” value is -13.79%. With `CCc1cc(N2CCC(n3cc(C(=O)NCC(C)C)nn3)CC2)ncn1` the figure was -7.159%.

For `CNC(=O)CCN1CCN(C(C)c2ccc(Cl)cc2)CC1` (stereo not drawn), the “Percent Effect” value is on record as 7.005%.

Regarding `Cc1nc(C)n(CC2CCCN(CC(=O)Nc3nncs3)C2)n1` (stereo not drawn), the “Percent Effect” value is -5.341%. With `Cc1ccccc1-c1cncc(C2CCN(CCO)CC2)n1` the figure was 122.1%; with `Cc1nnc(-c2cccc(N3CCC(NC(C)CC(C)C)CC3)c2)s1` (stereo not drawn), 13.1%. With `CC(C)NC1CCc2[nH]c(=O)ccc2C1.O=C(O)C(F)(F)F` (stereo not drawn) the figure was 105.5%. As to `CN(C)CCN(C)C(=O)Cn1cccc2cc(-c3ccc(F)cc3)nc1-2`, the “Percent Effect” value is on record as 149.6%. Take `CCN1Cc2nc(OC)c(CNC(=O)C3CCCN(C)C3)cc2C1=O` (stereo not drawn): the “Percent Effect” value was found to be 93.23%. For `Cc1cccc(=O)n1CCCNc1nc(N(C)C)nc2c1CCNCC2`, the “Percent Effect” value is on record as -26.54%. With `CS(=O)(=O)N1CCCC12CCN(Cc1ccoc1)CC2` the figure was 99.65%. On to `O=C(O)c1c[nH]c2cc(NS(=O)(=O)c3cccc(F)c3F)ccc12`, for which the “Percent Effect” value was 98.18%. With `Cc1nn(CCO)c(C)c1CNC1CCC(C)(C)c2ccccc21` (stereo not drawn), the “Percent Effect” value is -8.145%.

As to `CCC(OC)C(=O)NCC1CCN(c2cnn(C)c(=O)c2)CC1` (stereo not drawn), the “Percent Effect” value was -16.23%. For `O=S(=O)(c1ccc(F)c(F)c1)n1cc(Cl)cn1`, the “Percent Effect” value is given as 96.85%.

Regarding `CSc1c[nH]nc1NS(=O)(=O)c1cc(F)ccc1Cl`, the “Percent Effect” value is given as 16.47%.

As for `CN(C)C(=O)CCC[S+]([O-])Cc1ccc(Cl)c(Cl)c1` (stereo not drawn), the “Percent Effect” value came to -0.5151%. As to `CN(C)CCN1CCOCC2(C1)CN(Cc1nccs1)CCO2.O=C(O)C(F)(F)F.O=C(O)C(F)(F)F.O=C(O)C(F)(F)F` (stereo not drawn), the “Percent Effect” value is -2.784%. In the case of `CCCn1nnnc1CN(c1ccc(C)cc1)C(C)C`, the “Percent Effect” value was 3.327%. Take `COc1ccc(NCc2c[nH]nc2-c2cccnc2)cc1`: the “Percent Effect” value was -7.559%.

As to `COCCNC(=O)[C@@H]1C[C@@H]2CCN(c3ncccn3)C[C@H]2O1.O=C(O)C(F)(F)F`, the “Percent Effect” value is recorded as 90.69%.

On to `Cc1oc(-c2ccoc2)nc1CN1CCC[C@H]1CO`, for which the “Percent Effect” value is recorded as 2.013%.

Consider `N#CCSCCCN1CCC(C(=O)N2CCCCCC2)CC1`, for which the “Percent Effect” value turned out to be 2.389%. As to `CCn1c(CN2CCCC2)nnc1C1CCN(S(=O)(=O)CC)CC1`, the “Percent Effect” value is reported as 6.34%. With `O=C(NCc1cnc2n1CCN(c1ncc(F)cn1)CC2)C1CCC1` the figure was 15.93%; with `CC(C)Nc1nc2c(c(N(C)C)n1)CCN(C(=O)c1cc[nH]n1)CC2`, -2.807%; with `Cc1ccc2nc(C)cc(C(=O)NC(C)c3nnn[nH]3)c2c1` (stereo not drawn), -5.758%.

Regarding `OCCN(Cc1nc(-c2ccc3c(c2)OCO3)no1)CC1CC1`, the “Percent Effect” value is listed as -12.91%.

Turning to `CCN1CCN(C(=O)c2cnc(Cc3c(Cl)cccc3Cl)nc2O)CC1`, the “Percent Effect” value was 1.362%. As for `CC(C)Cn1cnnc1C1CCCN1C(=O)c1cc2ccccn2c1` (stereo not drawn), the “Percent Effect” value is given as -13.41%. For `CNC(=O)C1CCN(C(=O)c2cccn2Cc2cccs2)CC1`, the “Percent Effect” value is recorded as 0.5999%. For `Cc1ccc(N2CCC(NC(C)c3ccc(C)o3)CC2)nc1` (stereo not drawn), the “Percent Effect” value is on record as 5.031%. As for `O=C(O)C(F)(F)F.O=C(O)C(F)(F)F.O=C(O)C(F)(F)F.c1coc(CN2CCC3(CC2)COCCN(CCN2CCCC2)C3)c1`, the “Percent Effect” value was determined as 10.77%. On to `CC(C)NC(=O)N1CCc2c(CNc3ncccn3)cncc2C1.Cl`, for which the “Percent Effect” value was found to be -8.609%. With `O=C1O[C@@H]2CN(C3CCOCC3)C[C@@H]2N1CCc1cccc(Cl)c1` the figure was -15.11%.
